According to PubChem BioAssay AID1159580 (chemical genetic matrix, 2015):
Hit rate of the full screen: of about 5,500 compounds, about 2,000 (36%) were called active. Roughly 18% stayed inconclusive and do not appear here. No stated cut-off is given here; in the data, active means normalized growth mostly below about 0.91 (no sharp cut-off); inconclusive means no clear call, values can overlap the other calls; inactive means mostly above about 0.92. Some of the results follow.

Experiment: chemical genetic growth profiling, strain panel (AID 1159580);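 further: tested at 20 µM; growth read once vehicle control cultures reached saturation at 30 °C; 1 = growth at the plate median or of vehicle wells; lower values mean less growth of the strain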
Settings: S. cerevisiae deletion strains, growth OD
[1] = locus YDL101C, strain DUN1, hits give low values
[2] = locus YHR030C, strain SLT2, hits give low values
[3] = locus YAL013W, strain DEP1, hits give low values
[4] = locus YBR229C, strain ROT2, hits give low values
[5] = locus YCL061C, strain MRC1, hits give low values
[6] = locus YDR150W, strain NUM1, hits give low values
[7] = locus YEL061C, strain CIN8, hits give low values
[8] = locus YGR078C, strain PAC10, hits give low values
[9] = locus YHR087W, strain rtc3, hits give low values
[10] = locus YJR043C, strain POL32, hits give low values
[11] = locus YJR075W, strain HOC1, hits give low values
[12] = locus YLR039C, strain RIC1, hits give low values
[13] = locus YLR058C, strain SHM2 (second series), hits give low values
[14] = locus YLR085C, strain ARP6, hits give low values
[15] = locus YLR262C, strain YPT6, hits give low values
[16] = locus YML094W, strain GIM5, hits give low values
[17] = locus YMR219W, strain ESC1, hits give low values
[18] = locus YMR263W, strain SAP30, hits give low values
[19] = locus YNL153C, strain GIM3, hits give low values
[20] = locus YNL298W, strain CLA4 (second series), hits give low values
[21] = locus YNL322C, strain KRE1, hits give low values
[22] = locus YNR030W, strain Alg12, hits give low values
[23] = locus YOL006C, strain TOP1, hits give low values
[24] = locus YPL055C, strain LGE1, hits give low values
[25] = locus YPL241C, strain CIN2, hits give low values
[26] = locus YPR135W, strain CTF4, hits give low values

Measured: normalized growth

O=[N+]([O-])c1cc(Br)cnc1Sc1nnc(SCC2CC2)s1
inactive: locus YAR019C, strain CDC15, hits give low values 0.928 | locus YBL105C, strain PKC1, hits give low values 0.96 | locus YBR135W, strain CKS1, hits give low values 0.932 | locus YBR136W, strain MEC1, hits give low values 0.959 | locus YBR160W, strain CDC28, hits give low values 0.953 | locus YDL017W, strain CDC7, hits give low values 0.961 | locus YDL028C, strain MPS1, hits give low values 0.935 | [1] 0.965 | locus YDL108W, strain KIN28, hits give low values 0.952 | locus YDL132W, strain cdc53, hits give low values 0.936 | locus YDR052C, strain DBF4, hits give low values 0.964 | locus YDR054C, strain cdc34, hits give low values 0.947 | locus YDR226W, strain ADK1, hits give low values 0.927 | locus YDR477W, strain SNF1, hits give low values 0.767 | locus YER133W, strain GLC7, hits give low values 0.762 | locus YFL009W, strain cdc4, hits give low values 0.93 | locus YFL029C, strain CAK1, hits give low values 0.943 | locus YFR003C, strain YPI1, hits give low values 0.962 | locus YFR028C, strain CDC14, hits give low values 0.943 | locus YGR040W, strain KSS1, hits give low values 0.771 | locus YGR052W, strain FMP48, hits give low values 0.7 | locus YHR082C, strain KSP1, hits give low values 0.707 | locus YHR205W, strain SCH9, hits give low values 0.609 | locus YIL147C, strain SLN1, hits give low values 0.952 | locus YJL128C, strain PBS2, hits give low values 0.948 | locus YJR016C, strain ILV3, hits give low values 0.944 | locus YJR066W, strain TOR1, hits give low values 0.621 | locus YKL193C, strain SDS22, hits give low values 0.935 | locus YKL203C, strain TOR2, hits give low values 0.872 | locus YLR403W, strain SFP1, hits give low values 0.754 | locus YMR001C, strain CDC5, hits give low values 0.928 | locus YMR277W, strain FCP1, hits give low values 0.924 | locus YNL006W, strain LST8, hits give low values 0.961 | locus YNL161W, strain CBK1, hits give low values 0.939 | locus YNL207W, strain RIO2, hits give low values 0.929 | locus YNL222W, strain SSU72, hits give low values 0.944 | locus YOL078W, strain AVO1, hits give low values 0.927 | locus YOR119C, strain RIO1, hits give low values 0.818 | locus YOR329C, strain SCD5, hits give low values 0.962 | locus YPL204W, strain HRR25, hits give low values 0.751 | locus YPL209C, strain IPL1, hits give low values 0.958 | locus YPR025C, strain CCL1, hits give low values 0.95 | locus YPR106W, strain ISR1, hits give low values 0.978 | locus YPR111W, strain DBF20, hits give low values 0.96 | strain NNK1, hits give low values 0.969 | strain TSCII, hits give low values 0.929
active: locus YDL214C, strain PRR2, hits give low values 0.458 | locus YER123W, strain YCK3, hits give low values 0.529 | locus YFR019W, strain FAB1, hits give low values 0.721 | locus YGR092W, strain DBF2, hits give low values 0.484 | [2] 0.197 | locus YHR079C, strain IRE1, hits give low values 0.418 | locus YJL095W, strain BCK1, hits give low values 0.35 | locus YJL157C, strain FAR1, hits give low values 0.533 | locus YJR066W, strain TOR1 (second series), hits give low values 0.531 | locus YKL048C, strain ELM1, hits give low values 0.778 | locus YKL067W, strain YNK1, hits give low values 0.39 | locus YKL101W, strain HSL1, hits give low values 0.542 | locus YLR113W, strain HOG1, hits give low values 0.554 | locus YLR133W, strain CKI1, hits give low values 0.574 | locus YML070W, strain DAK1, hits give low values 0.465 | locus YMR205C, strain PFK2 (second series), hits give low values 0.387 | locus YNL020C, strain ARK1, hits give low values 0.418 | locus YNL183C, strain NPR1, hits give low values 0.351 | locus YNL307C, strain MCK1 (second series), hits give low values 0.556 | locus YOL136C, strain PFK27, hits give low values 0.633 | locus YOR061W, strain CKA2, hits give low values 0.174 | locus YOR231W, strain MKK1, hits give low values 0.333 | locus YPL031C, strain PHO85, hits give low values 0.55 | locus YPL153C, strain RAD53, hits give low values 0.629 | locus YPL256C, strain CLN2, hits give low values 0.515

CN(C)C=Nc1nnc(Sc2ncccc2[N+](=O)[O-])s1
inactive: [3] 0.999 | [4] 1 | [5] 1.01 | [1] 1.01 | locus YDL134C, strain PPH21, hits give low values 1.01 | [6] 0.987 | [7] 0.995 | [8] 1 | locus YGR229C, strain SMI1, hits give low values 0.992 | [2] 1 | [9] 1.01 | [10] 0.985 | [11] 0.997 | [12] 1.03 | [13] 1 | [14] 1.06 | [15] 1.03 | [16] 1.01 | [17] 1.01 | [18] 0.995 | locus YMR307W, strain GAS1, hits give low values 0.983 | [19] 0.977 | [20] 1.06 | [21] 1.02 | [22] 1.04 | [23] 1.01 | [24] 0.988 | [25] 1.02 | [26] 1.06

CC(C)(C)NS(=O)(=O)NC(C)(C)C
active: [25] 1.16 [resistant]
inactive: [3] 0.995 | [4] 1 | [5] 1.03 | [1] 0.977 | [6] 0.88 | [7] 1.01 | [8] 0.999 | [2] 0.952 | [9] 0.964 | locus YJL187C, strain SWE1, hits give low values 0.999 | [10] 0.998 | [11] 1.02 | locus YKL190W, strain CNB1, hits give low values 1 | [12] 1.02 | [13] 1 | [14] 0.999 | [15] 1.02 | [16] 0.976 | [17] 0.995 | [18] 1.04 | locus YNL128W, strain TEP1, hits give low values 0.997 | [19] 1.01 | [20] 0.973 | [21] 1 | [22] 1.01 | [23] 1.01 | [24] 0.921 | [26] 1.02
